# Hit rate of the full screen: of about 330,000 compounds, about 4,900 (1.5%) were called active. Shown is part of a subset that was picked to be rich in actives. Unmarked numbers belong to inactive results.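 The calls were made as follows: active = inhibition above the mean inhibition across the screen plus 3 SD (cut at about 25% in these data); inactive = the rest.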
# Biological target: Platelet-activating factor acetylhydrolase (Homo sapiens) (UniProt Q13093)
# Experiment: inhibition of plasma PAF acetylhydrolase – biochemical, fluorescence polarization, human, primary screen (AID 463082);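 also: inhibitors block binding of the rhodamine activity-based probe so polarization drops; 0% = enzyme with DMSO and 100% = wells lacking pPAFAH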
# Details: recombinant pPAFAH, FP-rhodamine probe fluorescence polarization; at 3.39 µM; hits give high values
# Platelet-activating factor acetylhydrolase (Homo sapiens), sequence (Q13093 whole entry, looked up): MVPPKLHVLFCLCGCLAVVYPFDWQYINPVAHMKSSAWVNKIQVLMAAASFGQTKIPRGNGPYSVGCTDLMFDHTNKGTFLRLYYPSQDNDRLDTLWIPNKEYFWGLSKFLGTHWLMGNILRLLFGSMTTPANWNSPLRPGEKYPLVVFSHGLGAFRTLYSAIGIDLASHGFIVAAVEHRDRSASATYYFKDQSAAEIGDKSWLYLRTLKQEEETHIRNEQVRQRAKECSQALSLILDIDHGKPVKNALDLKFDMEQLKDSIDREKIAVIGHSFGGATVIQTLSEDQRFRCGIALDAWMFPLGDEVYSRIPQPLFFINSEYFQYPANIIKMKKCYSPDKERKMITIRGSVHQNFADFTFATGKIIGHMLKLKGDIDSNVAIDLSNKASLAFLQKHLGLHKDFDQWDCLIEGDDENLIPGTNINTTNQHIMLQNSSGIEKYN
row,Compound,inhibition
1,O=[N+]([O-])c1ccc(C2C3C(c4ccccc4)=NC4(CCCCC4)N32)cc1 (stereo not given),6.5%
2,CC(C)(C)c1ccc(CN2C(=O)CN=C(c3ccccc3)c3ccccc32)cc1,-2.71%
3,CSc1nc2ccc(C)cc2c(=O)n1-c1cccnc1,-1.83%
4,Cc1ccccc1NC(=O)COC(=O)c1cc(C)n(C2CC2)c1C,3.84%
5,CCOC(=O)C1CN(C)CCC1=O (stereo not given),4.48%
6,C/C(=N/O)c1ccc2ccc3ccccc3c2c1,1.83%
7,O=c1[nH]c(CN2CC=C(c3ccccc3)CC2)nc2scc(-c3cccs3)c12,8.85%
8,NCCc1ccc(S(=O)(=O)F)cc1,59.5% (active)
9,COC(=O)C1=C(c2cc3ccccc3s2)C[C@@H]2CC[C@H]1N2C(=O)NC(C)C,4.37%
10,Cn1cc(C(=O)OCC(=O)N2CCCC2)c2ccccc21,-2.21%
11,CN(C)c1ccc(/C=C2\CC3C4CC=C5CC(O)CCC5(C)C4CCC3(C)C2=O)cc1 (stereo not given),3.94%
12,Cc1ccccc1N1C(=O)NC(=O)/C(=C\c2cc(C)n(C)c2C)C1=O,-0.82%
13,COc1cccc(N2C(=O)NC(=O)/C(=C\c3cn(C)c4ccccc34)C2=O)c1,0.95%
14,O=C1NC(=O)N(c2ccccc2)C(=O)/C1=C/c1ccc([N+](=O)[O-])s1,58% (active)
15,O=C(COC(=O)Cc1ccccc1)Nc1ccc(F)cc1,23.1%
16,COC(=O)C1=C(c2ccc(C(C)=O)cc2)C[C@@H]2CC[C@H]1N2C(=O)NCCNC(C)=O,3.68%
17,CN1CCN(Cc2ccc(OC(F)(F)F)cc2)CC1,-4.99%
18,O=C1CC(=O)N(Cc2ccccc2)C(=O)N1CCCCCCN1C(=O)CC(=O)N(Cc2ccccc2)C1=O,41.3% (active)
19,C=Cn1ccnc1P(=S)(c1cc(N(CC)CC)ns1)c1nccn1C=C,-4.36%
20,O=C(CN1CCCC1=O)NCCc1ccccc1,6.04%
21,Cc1nn(-c2ccccc2)c(C)c1NC(=O)COC(=O)Cc1ccccc1,46.5% (active)
22,COc1ccc(CN2C(=O)NC(=O)/C(=C\c3ccc(OC)c(OC)c3OC)C2=O)cc1,2.22%
23,COc1ccc(N2C(=O)/C(=C/c3ccco3)C(=O)NC2=S)cc1,39.7% (active)
24,COc1cccc(C(=O)N2C[C@H]3C[C@@H](C2)c2cccc(=O)n2C3)c1,3.04%
25,COc1ccccc1NC(=O)N1C[C@@H]2C[C@@H](C1)c1cccc(=O)n1C2,5.55%

# Source: PubChem BioAssay AID463082 (The Scripps Research Institute Molecular Screening Center, 2010)
